Source: paper PMC7862700, “An all-to-all approach to the identification of sequence-specific readers for epigenetic DNA modifications on cytosine”

Tests used:
Assay in all cases: DAPPL (digital affinity profiling via proximity ligation, sequencing); 10 mM Tris-HCl pH 7.5, 50 mM NaCl, 1 mM DTT, 4% glycerol, room temperature, 30 min; GST-TFs on glutathione beads, 16-mer random dsDNA library, 0.1% formaldehyde crosslink after washing; high values mean tight binding
FEV = target: T1, FEV (Homo sapiens, UniProt Q99581 1-238); conditions: protein: recombinant; tags: N-terminal GST; dsDNA, one strand shown
T1 sequence: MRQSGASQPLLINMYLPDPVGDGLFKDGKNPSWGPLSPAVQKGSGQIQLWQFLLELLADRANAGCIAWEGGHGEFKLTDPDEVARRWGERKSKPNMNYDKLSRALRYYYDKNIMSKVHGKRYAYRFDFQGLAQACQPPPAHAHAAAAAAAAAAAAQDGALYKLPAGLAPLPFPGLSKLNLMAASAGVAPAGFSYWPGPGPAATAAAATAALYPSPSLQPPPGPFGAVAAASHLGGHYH
Method in brief: (§1)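 Human transcription factors fused to GST were expressed in yeast, captured on glutathione beads, given DNA barcodes and pooled with a GST-only negative control. Pools were incubated with 200 nmole of a 16-mer random double-stranded DNA library in Tris/NaCl/DTT/glycerol buffer at room temperature for 30 min. They were then washed, crosslinked with 0.1% formaldehyde, proximity-ligated (BsaI/T4 ligase, 1 h, 37 °C), PCR-amplified and sequenced on an Illumina NextSeq500. Binding signal is each 6-mer's read frequency for a factor divided by its frequency for the GST control.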

ETV5 = ETV5 (Homo sapiens, UniProt P41161 1-510); conditions: protein: recombinant; tags: N-terminal GST; dsDNA, one strand shown
ETV5, sequence (P41161 whole entry): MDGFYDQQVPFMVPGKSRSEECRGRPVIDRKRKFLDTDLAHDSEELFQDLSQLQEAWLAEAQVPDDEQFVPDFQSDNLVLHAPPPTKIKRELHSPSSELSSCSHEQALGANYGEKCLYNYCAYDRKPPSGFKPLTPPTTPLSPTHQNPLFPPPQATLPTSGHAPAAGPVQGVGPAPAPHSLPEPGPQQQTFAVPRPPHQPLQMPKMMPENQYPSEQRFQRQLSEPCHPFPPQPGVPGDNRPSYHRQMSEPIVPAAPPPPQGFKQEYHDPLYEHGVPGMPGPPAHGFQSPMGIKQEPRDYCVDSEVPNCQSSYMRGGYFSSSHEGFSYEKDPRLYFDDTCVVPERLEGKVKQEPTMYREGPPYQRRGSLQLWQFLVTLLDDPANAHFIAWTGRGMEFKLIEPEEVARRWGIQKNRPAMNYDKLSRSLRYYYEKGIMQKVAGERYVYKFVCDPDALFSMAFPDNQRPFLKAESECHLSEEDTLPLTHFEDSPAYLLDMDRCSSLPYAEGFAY
Method in brief: as §1

HSF1 = HSF1 (Homo sapiens, UniProt Q00613 1-529); conditions: protein: recombinant; tags: N-terminal GST; chain copies: 3; dsDNA, one strand shown
HSF1, sequence (Q00613 whole entry): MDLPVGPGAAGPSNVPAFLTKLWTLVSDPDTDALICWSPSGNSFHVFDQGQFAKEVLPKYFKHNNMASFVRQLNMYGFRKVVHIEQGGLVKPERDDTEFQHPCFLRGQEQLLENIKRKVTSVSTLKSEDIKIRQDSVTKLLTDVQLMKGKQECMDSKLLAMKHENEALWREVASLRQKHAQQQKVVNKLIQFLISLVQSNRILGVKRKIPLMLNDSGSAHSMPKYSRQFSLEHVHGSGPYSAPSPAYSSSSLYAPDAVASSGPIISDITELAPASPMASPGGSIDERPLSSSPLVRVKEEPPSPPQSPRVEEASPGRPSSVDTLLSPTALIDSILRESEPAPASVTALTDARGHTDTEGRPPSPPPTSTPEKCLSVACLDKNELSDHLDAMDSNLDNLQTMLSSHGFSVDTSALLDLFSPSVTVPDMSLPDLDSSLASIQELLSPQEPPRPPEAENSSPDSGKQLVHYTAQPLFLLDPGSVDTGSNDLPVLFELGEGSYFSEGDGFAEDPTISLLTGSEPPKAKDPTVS
Method in brief: as §1

SPIC = target: T2, SPIC (Homo sapiens, UniProt Q8N5J4 1-248); conditions: protein: recombinant; tags: N-terminal GST; dsDNA, one strand shown
T2 sequence: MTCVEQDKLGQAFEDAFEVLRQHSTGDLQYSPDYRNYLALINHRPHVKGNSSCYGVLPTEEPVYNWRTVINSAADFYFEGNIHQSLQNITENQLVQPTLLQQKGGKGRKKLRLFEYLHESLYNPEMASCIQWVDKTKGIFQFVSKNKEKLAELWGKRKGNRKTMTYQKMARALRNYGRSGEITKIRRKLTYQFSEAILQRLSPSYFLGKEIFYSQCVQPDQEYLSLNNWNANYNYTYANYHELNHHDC
Method in brief: as §1

ELF4 = ELF4 (Homo sapiens, UniProt Q99607 1-663); conditions: protein: recombinant; tags: N-terminal GST; dsDNA, one strand shown
ELF4, sequence (Q99607 whole entry): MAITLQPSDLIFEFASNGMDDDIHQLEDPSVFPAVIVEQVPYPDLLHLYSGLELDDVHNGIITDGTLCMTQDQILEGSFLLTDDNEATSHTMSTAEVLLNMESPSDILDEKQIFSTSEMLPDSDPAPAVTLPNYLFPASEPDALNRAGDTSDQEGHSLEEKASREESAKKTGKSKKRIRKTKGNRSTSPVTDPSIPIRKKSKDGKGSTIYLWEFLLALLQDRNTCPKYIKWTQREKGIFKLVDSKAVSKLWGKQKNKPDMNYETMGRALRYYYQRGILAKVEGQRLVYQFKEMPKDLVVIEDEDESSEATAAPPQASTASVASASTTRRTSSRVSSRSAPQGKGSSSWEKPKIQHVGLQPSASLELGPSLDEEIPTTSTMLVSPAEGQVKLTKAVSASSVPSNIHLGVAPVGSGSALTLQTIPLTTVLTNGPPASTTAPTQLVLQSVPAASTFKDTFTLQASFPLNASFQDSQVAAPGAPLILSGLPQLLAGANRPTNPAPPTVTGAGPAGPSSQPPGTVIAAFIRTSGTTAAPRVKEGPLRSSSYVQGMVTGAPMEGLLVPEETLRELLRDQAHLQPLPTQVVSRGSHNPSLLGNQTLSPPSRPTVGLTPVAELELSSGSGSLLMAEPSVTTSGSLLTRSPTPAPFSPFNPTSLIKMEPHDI
Method in brief: as §1

ELK4 = target: T3, ELK4 (Homo sapiens, UniProt P28324-2 1-405); conditions: protein: recombinant; tags: N-terminal GST; dsDNA, one strand shown
T3 sequence: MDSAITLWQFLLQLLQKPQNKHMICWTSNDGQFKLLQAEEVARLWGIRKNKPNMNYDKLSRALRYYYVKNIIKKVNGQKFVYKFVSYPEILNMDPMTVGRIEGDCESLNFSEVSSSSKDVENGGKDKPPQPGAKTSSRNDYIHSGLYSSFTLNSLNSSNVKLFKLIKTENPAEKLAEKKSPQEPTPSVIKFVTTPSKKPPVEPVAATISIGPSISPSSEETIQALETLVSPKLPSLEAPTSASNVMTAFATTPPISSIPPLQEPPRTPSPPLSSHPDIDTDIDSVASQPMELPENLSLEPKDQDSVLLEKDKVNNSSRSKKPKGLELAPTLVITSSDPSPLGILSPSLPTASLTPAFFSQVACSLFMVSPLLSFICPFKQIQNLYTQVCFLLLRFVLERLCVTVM
Method in brief: as §1

ETV2 = target: T4, ETV2 (Homo sapiens, UniProt O00321 1-342); conditions: protein: recombinant; tags: N-terminal GST; dsDNA, one strand shown
T4 sequence: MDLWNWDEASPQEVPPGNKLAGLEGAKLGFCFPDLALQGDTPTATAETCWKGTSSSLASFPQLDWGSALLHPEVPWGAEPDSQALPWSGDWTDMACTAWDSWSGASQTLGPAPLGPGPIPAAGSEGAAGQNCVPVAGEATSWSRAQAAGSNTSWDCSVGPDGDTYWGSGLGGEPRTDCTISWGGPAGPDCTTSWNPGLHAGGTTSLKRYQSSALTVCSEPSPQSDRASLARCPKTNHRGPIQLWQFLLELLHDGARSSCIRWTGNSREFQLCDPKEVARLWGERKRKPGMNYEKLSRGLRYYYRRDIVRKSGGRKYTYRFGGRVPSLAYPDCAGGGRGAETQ
Method in brief: as §1

ELF3 = target: T5, ELF3 (Homo sapiens, UniProt P78545 1-371); conditions: protein: recombinant; tags: N-terminal GST; dsDNA, one strand shown
T5 sequence: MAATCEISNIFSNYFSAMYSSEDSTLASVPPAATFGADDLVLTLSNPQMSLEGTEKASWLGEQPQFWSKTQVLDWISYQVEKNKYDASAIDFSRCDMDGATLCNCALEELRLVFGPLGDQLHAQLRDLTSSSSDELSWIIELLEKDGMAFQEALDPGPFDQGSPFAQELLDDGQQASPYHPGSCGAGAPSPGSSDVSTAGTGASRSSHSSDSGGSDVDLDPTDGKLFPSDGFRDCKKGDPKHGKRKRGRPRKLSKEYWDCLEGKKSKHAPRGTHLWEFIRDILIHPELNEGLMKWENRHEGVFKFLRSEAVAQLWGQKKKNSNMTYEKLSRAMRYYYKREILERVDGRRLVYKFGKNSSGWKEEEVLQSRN
Method in brief: as §1

CRX = CRX (Homo sapiens, UniProt O43186 1-299); conditions: protein: recombinant; tags: N-terminal GST; dsDNA, one strand shown
CRX, sequence (O43186 whole entry): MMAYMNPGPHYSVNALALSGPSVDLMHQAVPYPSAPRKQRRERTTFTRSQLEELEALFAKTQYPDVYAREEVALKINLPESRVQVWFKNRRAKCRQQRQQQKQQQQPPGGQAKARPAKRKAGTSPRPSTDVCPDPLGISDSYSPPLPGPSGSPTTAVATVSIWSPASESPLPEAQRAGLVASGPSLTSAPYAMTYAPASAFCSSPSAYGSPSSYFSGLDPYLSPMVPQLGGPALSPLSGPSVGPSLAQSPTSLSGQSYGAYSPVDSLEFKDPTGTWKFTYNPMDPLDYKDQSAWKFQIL
Method in brief: as §1

CCTCTA
binding signal (FEV): 1.4 fold enrichment (6-mer frequency, TF over GST control)
binding signal (ETV5): 1.27 fold enrichment (6-mer frequency, TF over GST control)
binding signal (HSF1): 1.38 fold enrichment (6-mer frequency, TF over GST control)
binding signal (SPIC): 1.37 fold enrichment (6-mer frequency, TF over GST control)
binding signal (ELF4): 1.35 fold enrichment (6-mer frequency, TF over GST control)
binding signal (ELK4): 1.24 fold enrichment (6-mer frequency, TF over GST control)
binding signal (ETV2): 1.37 fold enrichment (6-mer frequency, TF over GST control)
binding signal (ELF3): 1.43 fold enrichment (6-mer frequency, TF over GST control)
binding signal (CRX): 1.45 fold enrichment (6-mer frequency, TF over GST control)
